Inconclusive results are not listed. Activity calls are given as the source filed them. Unless noted, the call rests on the fitted dose curve; in most records, active means well fitted curve in the direction sought with a large enough effect; inconclusive means small, poorly fitted or top-dose-only effect, or another doubt; inactive means no such curve, though single readings can be large; an effect the other way counts as inactive or inconclusive.
Columns and labels:
[1] = target: Ubiquitin carboxyl-terminal hydrolase 1 (Homo sapiens) (UniProt O94782); assay: Inhibitors of USP1/UAF1: Pilot qHTS (AID 504865); further: nearly all actives have a fitted effect of over 35% in size; further: potency means the concentration at half of the fitted maximal effect
Procedure, shortened: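 1nM USP1/UAF1 + cpd, 15 min RT; start w/ Ub-Rho 150nM final; kinetic FL 480/540 nm, 6 reads q60 s. Buffer 50mM HEPES pH 7.8, 0.5mM EDTA, 1mM TCEP, 0.01% Tween-20, 0.1 mg/ml BSA.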

[2] = target: Luciferin 4-monooxygenase (Photinus pyralis) (UniProt P08659); assay: Biochemical firefly luciferase enzyme assay for NPC (AID 624030);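 further: purified P. pyralis luciferase at 10 nM with luciferin and ATP substrate; nearly all actives have a fitted effect of over 70% in size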
Procedure, shortened: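 Purified P. pyralis luciferase at 10 nM in 50 mM Tris Acetate (final), luminescence read within 5 minutes of enzyme addition to compounds. Activity normalised to PTC124 versus DMSO; concentration-response curves classed by r2, magnitude and activity.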

[3] = S16 Schwann cell viability assay (CellTiter-Glo assay) (AID 624031);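 further: cellular ATP luminescence as a viability measure; nearly all actives have a fitted effect of over 70% in size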
Procedure, shortened: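 Untransfected S16 rat Schwann cells; compound 24 h, 37 °C/5% CO2; CellTiter-Glo ATP luminescence. % activity vs no-cell wells and DMSO controls (0%); concentration-effect curves classed by r2, response magnitude, activity.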

[4] = S16 Schwann cell PMP22 intronic element firefly luciferase assay (AID 624032); further: nearly all actives have a fitted effect of over 30% in size; further: potency means the concentration at half of the fitted maximal effect
Procedure, shortened: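 Rat S16 Schwann cells stably carrying firefly luciferase driven by a PMP22 intronic element, in 10% FBS, treated 24 h at 37 C. ONE-Glo luminescence normalized to PTC124 control and DMSO (0%); curves classed by r2, magnitude and activity.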

[5] = tested on: AA1029; assay: qHTS profiling for inhibitors of Plasmodium falciparum proliferation (AID 504749); further: nearly all actives have a fitted effect of over 60% in size; further: potency means the concentration at half of the fitted maximal effect; settings: P. falciparum in erythrocytes, SYBR Green DNA, 72 h; series mostly up to 28.7 µM
Procedure, shortened: (§1)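 P. falciparum-infected erythrocytes (0.3% parasitemia, 2.5% hematocrit) incubated with compound 72 h at 37 C, 5% CO2. Parasite DNA detected by SYBR Green after lysis, overnight at room temperature; normalised to 0.29 uM artemisinin and DMSO.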

[6] = tested on: CP215; assay: as above; settings: P. falciparum in erythrocytes, SYBR Green DNA, 72 h; series mostly up to 28.7 µM
Procedure, shortened: as §1

[7] = tested on: CP260; assay: as above; settings: P. falciparum in erythrocytes, SYBR Green DNA, 72 h; series mostly up to 28.7 µM
Procedure, shortened: as §1

[8] = tested on: CP335; assay: as above; settings: P. falciparum in erythrocytes, SYBR Green DNA, 72 h; series mostly up to 28.7 µM
Procedure, shortened: as §1

[9] = tested on: ICS; assay: as above; settings: P. falciparum in erythrocytes, SYBR Green DNA, 72 h; series mostly up to 28.7 µM
Procedure, shortened: as §1

[10] = tested on: N140; assay: as above; settings: P. falciparum in erythrocytes, SYBR Green DNA, 72 h; series mostly up to 28.7 µM
Procedure, shortened: as §1

[11] = tested on: PC26; assay: as above; settings: P. falciparum in erythrocytes, SYBR Green DNA, 72 h; series mostly up to 28.7 µM
Procedure, shortened: as §1

[12] = tested on: TAB165; assay: as above; settings: P. falciparum in erythrocytes, SYBR Green DNA, 72 h; series mostly up to 28.7 µM
Procedure, shortened: as §1

[13] = S16 Schwann cell PMP22 intronic element beta-lactamase assay (AID 624044; calls by dose curve; further: nearly all actives have a fitted effect of over 15% in size; further: potency means the concentration at half of the fitted maximal effect); settings: S16 rat Schwann cells, PMP22 element beta-lactamase FRET, 24 h; ratio activity, negative = inhibition: at 38.3 µM (top of the series)
Procedure, shortened: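 Rat S16 Schwann cells with beta-Lac driven by a PMP22 intronic element, compound-treated 24 h at 37 °C. LiveBLAzer FRET B/G read: 460 nm normalized to potassium clavulanate vs DMSO; 535 nm FRET as viability; concentration-effect curves classified.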

[14] = target: Cytochrome P450 3A4 (Homo sapiens) (UniProt P08684); assay: qHTS Assay for Inhibitors and Substrates of Cytochrome P450 3A4 (AID 884); further: nearly all actives have a fitted effect of over 50% in size
Procedure, shortened: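 20 nM human CYP3A4 with 25 uM Luciferin-PPXE (at KM) in 200 mM KPO4, preincubated 10 min with compound; NADPH regeneration started a 60 min RT reaction. Luciferin detected by luminescence, normalized to 57 uM ketoconazole as full inhibition.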

[15] = Confirmation and Secondary Assay for Modulators of Hemoglobin Beta Chain Splicing at IVS2 654 locus (AID 910);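 further: HeLa cells stably carrying EGFP split by mutant beta-globin IVS2-654 intron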
Procedure, shortened: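 HeLa cells stably expressing EGFP interrupted by β-globin IVS2-654 intron, seeded overnight in Opti-MEM/2% FCS, then treated 2 days at 37 °C. Restored splicing read as total peak GFP intensity per well by laser scanning cytometry (488 nm excitation, 500–520 nm emission); 500 nM antisense PNA as control.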

[16] = Confirmation and Secondary Assay for Modulators of Hemoglobin Beta Chain Splicing at IVS2 705 locus (AID 930);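 further: HeLa cells stably expressing the EGFP-705 splicing reporter; GFP fluorescence per well restored by corrected splicing of the IVS2-705 intron in EGFP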
Procedure, shortened: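 Read-out: total peak GFP fluorescence per well (488 nm excitation, 500-520 nm emission) by laser-scanning cytometry. Cells: HeLa EGFP-705 splicing reporter, 2 days compound exposure in Optimem/2% FCS.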

Measured: Potency

Chain of Luciferin 4-monooxygenase (Photinus pyralis) (P08659 whole entry, looked up): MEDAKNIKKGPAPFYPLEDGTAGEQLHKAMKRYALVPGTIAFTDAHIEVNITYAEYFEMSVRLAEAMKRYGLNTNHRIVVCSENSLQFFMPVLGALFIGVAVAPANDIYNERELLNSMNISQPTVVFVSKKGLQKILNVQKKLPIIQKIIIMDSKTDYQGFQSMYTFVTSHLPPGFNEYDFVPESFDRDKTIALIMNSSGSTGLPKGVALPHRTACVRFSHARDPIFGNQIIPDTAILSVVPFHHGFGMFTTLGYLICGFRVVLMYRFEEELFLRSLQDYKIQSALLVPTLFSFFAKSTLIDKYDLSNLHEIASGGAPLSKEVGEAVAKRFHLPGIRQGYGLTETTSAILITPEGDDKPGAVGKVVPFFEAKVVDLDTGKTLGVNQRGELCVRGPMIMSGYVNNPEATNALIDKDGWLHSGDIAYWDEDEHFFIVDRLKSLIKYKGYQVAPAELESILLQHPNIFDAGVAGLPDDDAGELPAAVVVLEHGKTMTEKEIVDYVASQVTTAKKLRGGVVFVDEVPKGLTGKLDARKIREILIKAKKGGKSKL
Chain of Ubiquitin carboxyl-terminal hydrolase 1 (Homo sapiens) (O94782 whole entry, looked up): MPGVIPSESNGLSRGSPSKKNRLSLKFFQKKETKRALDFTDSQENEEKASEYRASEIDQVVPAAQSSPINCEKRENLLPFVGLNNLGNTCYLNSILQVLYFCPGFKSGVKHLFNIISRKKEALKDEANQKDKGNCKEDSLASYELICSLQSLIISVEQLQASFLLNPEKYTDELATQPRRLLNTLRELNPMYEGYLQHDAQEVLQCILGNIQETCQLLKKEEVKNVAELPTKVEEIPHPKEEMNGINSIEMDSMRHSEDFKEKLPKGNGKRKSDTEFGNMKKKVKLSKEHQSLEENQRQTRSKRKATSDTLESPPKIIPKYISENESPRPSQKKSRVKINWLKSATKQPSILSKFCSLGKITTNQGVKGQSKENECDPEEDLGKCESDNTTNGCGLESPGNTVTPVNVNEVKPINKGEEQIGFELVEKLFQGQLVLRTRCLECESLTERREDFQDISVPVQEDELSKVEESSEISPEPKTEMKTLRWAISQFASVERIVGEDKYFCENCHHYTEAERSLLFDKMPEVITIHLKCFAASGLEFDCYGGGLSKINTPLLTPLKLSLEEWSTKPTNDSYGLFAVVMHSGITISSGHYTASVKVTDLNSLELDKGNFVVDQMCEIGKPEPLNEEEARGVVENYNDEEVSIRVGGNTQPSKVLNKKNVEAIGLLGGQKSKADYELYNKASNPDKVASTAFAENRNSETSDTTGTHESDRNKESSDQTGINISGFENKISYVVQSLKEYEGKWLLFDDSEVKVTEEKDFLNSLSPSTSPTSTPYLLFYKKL
Chain of Cytochrome P450 3A4 (Homo sapiens) (P08684 whole entry, looked up): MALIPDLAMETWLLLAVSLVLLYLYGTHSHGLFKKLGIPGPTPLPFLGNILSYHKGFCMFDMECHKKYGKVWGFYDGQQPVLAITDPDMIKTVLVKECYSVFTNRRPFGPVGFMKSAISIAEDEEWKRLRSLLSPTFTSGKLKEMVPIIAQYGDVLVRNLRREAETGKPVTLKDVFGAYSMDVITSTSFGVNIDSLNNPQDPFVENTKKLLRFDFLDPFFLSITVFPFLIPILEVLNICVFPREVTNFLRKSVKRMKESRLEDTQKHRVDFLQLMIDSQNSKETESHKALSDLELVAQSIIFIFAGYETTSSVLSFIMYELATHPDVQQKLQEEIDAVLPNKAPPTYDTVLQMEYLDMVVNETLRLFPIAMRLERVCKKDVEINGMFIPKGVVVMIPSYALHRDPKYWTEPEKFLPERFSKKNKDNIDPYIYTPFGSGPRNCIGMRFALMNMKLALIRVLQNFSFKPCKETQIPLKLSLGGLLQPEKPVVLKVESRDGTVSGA

CC(=O)NC1[C@H](O)C[C@@](O)(C(=O)O)O[C@H]1[C@H](O)[C@H](O)CO (stereo not given in full)
not listed: [13] | [14] | [15] | [16]
inactive: all other assays above

CO[C@H]1OC2O[C@@]3(C)CC[C@H]4[C@H](C)CC[C@@H]([C@H]1C)[C@@]24OO3 (stereo not given in full)
active: [4] 3220 nM | [5] 31.6 nM | [6] 30.1 nM | [7] 14.1 nM | [8] 23.9 nM | [9] 4.5 nM | [10] 12.6 nM | [11] 15.1 nM | [12] 22.4 nM
inactive: [1] | [2] | [3] | [13]

CC(=O)NC1[C@H]([C@H](O)[C@H](O)CO)OC(C(=O)O)=C[C@H]1N=C(N)N (stereo not given in full)
not listed: [2] | [4] | [14] | [15] | [16]
inactive: all other assays above

COc1cccc2c1C(=O)c1c(O)c3c(c(O)c1C2=O)C[C@@](O)(C(=O)CO)C[C@@H]3OC1CC(N)C(O)C(C)O1 (stereo not given in full)
inactive: [2] | [3] | [4]
active: [1] 50100 nM | [13] 354 nM | [5] 2240 nM | [6] 3790 nM | [7] 708 nM | [8] 1200 nM | [9] 631 nM | [10] 2510 nM | [11] 4780 nM | [12] 2240 nM

OCC1O[C@H](O[C@H]2C(O)C(O)C(O)O[C@@H]2CO)C(O)C(O)C1O (stereo not given in full)
not listed: [1] | [13]
inactive: all other assays above

Cc1cn([C@H]2CC(F)[C@@H](CO)O2)c(=O)[nH]c1=O (stereo not given in full)
not listed: [1] | [14] | [15] | [16]
inactive: all other assays above

CC(O)C(N)C(=O)O (stereo not given)
not listed: [1] | [14] | [15] | [16]
inactive: all other assays above

C=CC1CN2CCC1CC2[C@@H](O)c1ccnc2ccc(OC)cc12 (stereo not given in full)
active: [4] 32200 nM | [5] 282 nM | [6] 478 nM | [7] 355 nM | [8] 338 nM | [9] 89.1 nM | [10] 316 nM | [11] 239 nM | [12] 251 nM
inactive: [2] | [3] | [13]

C=NC(C(=O)NC1C(=O)N2C1SC(C)(C)C2C(=O)O)c1ccccc1 (stereo not given)
not listed: [1] | [14]
inactive: all other assays above

CC(=O)OCC(=O)[C@@]1(O)CCC2C3CCC4=CC(=O)C=CC4(C)C3C(O)C[C@]21C (stereo not given in full)
not listed: [2] | [3] | [13]
inactive: all other assays above

OCC1O[C@@H](O[C@@H]2C(CO)OC(O)C(O)C2O)C(O)C(O)C1O (stereo not given in full)
not listed: [3] | [14] | [15] | [16]
inactive: all other assays above

C=C(NCc1ccccc1)c1ccccc1O
not listed: [2] | [14] | [15] | [16]
inactive: all other assays above

— PubChem BioAssay (NCATS)
